ARNT TACC3 PPI: ARNT/TACC3 interaction disruption; 390,000 compounds, 0.66% hits; inhibition, % at 9.99 µM; AlphaScreen His-ARNT PAS-B/GST-TACC3 binding, luminescence; TACC3 fragment carries E629A point mutation;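 active means mean inhibition of replicates at least 50% and at least half of replicates each reaching 50%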;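 further: 0% = complete ARNT plus TACC3 wells and 100% = ARNT alone without TACC3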
aDG glyco up: alpha-DG glycosylation activation. activation, % at 10 µM. 360,000 compounds, 0.22% hits. Pro5-aDG cells, alpha-DG glycosylation AlphaScreen (IIH6); 0% Pro5, 100% B10-LARGE cell signal;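 active means activation of at least 8% versus controls, or a plate z-score of at least 8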;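 further: Pro5 are CHO cells carrying HIG-tagged alpha-DG that lacks glycosylation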
Bfl-1 A1 inh: inhibitors of the anti-apoptotic protein A1, read as caspase activation; MEF A1-2A-BIM cells, Caspase-Glo 3/7 luminescence, 3 h; percent of clofoctol response, vehicle zero; caspase activation, % (test concentration not listed); 330,000 compounds, 0.066% hits; AID 2462;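 active means over half of replicate activation scores above 10%, or exactly half above 10 with the replicate mean above 10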
AI-2 QS mod: modulators of Vibrio harveyi AI-2 quorum sensing system | Vibrio harveyi JMH597 AI-2 luminescence/OD600 ratio, 9 h; active compounds read low; strain lacks LuxN and CqsS sensors; 0 = neutral-control median | activity change, % at 7.5 µM | 300,000 compounds, 0.4% hits; in the data active means activity change below about -75%, passing the limit was not always enough;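 further: luminescence divided by OD600 gain over 9 h not by final OD600 alone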
SUMO Mot1 rescue: inhibitors of SUMOylation pathway: yeast Mot1-301 growth rescue. S. cerevisiae Mot1-301 growth rescue, ATP luminescence, 38.5C; percent above DMSO median, 100 means doubled. growth rescue, % at 18.8 µM. AID 2716. 320,000 compounds, 1% hits;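 active means every valid replicate shows activation above 250% relative to neutral control wells; inactive means the rest, any valid replicate at or below 250%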;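 further: OY570 slx delta 5 strain wells were the positive control but not used for scaling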
* hit, by the source's call; ? = inconclusive; / = not tested or not shown; + = active, no number. Sampled rows, rich in hits. Any-hit rate of the full collection: about 1.8%.

SMILES | ARNT TACC3 PPI | aDG glyco up | Bfl-1 A1 inh | AI-2 QS mod | SUMO Mot1 rescue
Cc1ccc(NC(=O)COc2ccc(N(C)C(=O)C(C)(C)C)cc2)cc1S(=O)(=O)N1CCCCC1 | / | 4.6* | -2 | / | -10
Cc1ncc(CO)c(/C=N/NC(=O)c2cc3c(s2)CCCC3)c1O | 62* | 0 | 1 | 43 | -1
Cc1ccc(NC(=O)CSc2nc3ccccc3c(=O)n2CCCN2CCCCC2)cc1C | / | 8.3* | 0 | 13 | /
Oc1ccc(/C=N/Nc2nccnc2Cl)c(O)c1 | -3 | 1 | -7 | 29 | 361
CCOC(=O)C1CCCN(C(=O)CSc2ccc(NC(C)=O)cc2)C1 (stereo unspecified) | 0 | 0 | -1 | 12 | 150
COc1ccc(S(=O)(=O)N(C)c2ccc(C(=O)N3CCC(C(N)=O)CC3)cc2)cc1OC | / | 0 | 1 | 24 | 345*
COc1ccc(C(=O)N/N=C/c2cccc3cccnc23)cc1 | 88* | 0 | 1 | 34 | /
COc1cccc(-c2sc3ccc(OC)cc3c2-c2ccc(OCCN(C)C)cc2)c1 | 9 | 8.6* | 2 | / | -25
N#CCCN(C(=O)COC(=O)c1cccc(S(=O)(=O)Nc2ccc([N+](=O)[O-])cc2)c1)c1ccccc1 | 0 | 0 | 0 | 21 | 444
O=C(Nc1nccs1)c1cccc(N2C(=O)C3C4C=CC(C4)C3C2=O)c1 (stereo unspecified) | 2 | 0 | 1 | 26 | 6
CCOc1ccc(OCc2ccc(C(=O)NN=Cc3ccc[nH]3)cc2)cc1 | 2 | 0 | 9.7* | / | 38
CC(C(=O)Nc1ccccc1-c1ccccc1)N1CCN(C(=O)c2ccccc2)CC1 (stereo unspecified) | 6 | 0 | 3 | 14 | 439
OCc1ccnc(Cl)c1 | -10 | 0 | 0 | 19 | 0
NS(=O)(=O)c1ccc(-c2ccc(/C=C3\NC(=S)NC3=O)o2)cc1 | 58* | 0 | 1 | -2 | 10
Cc1ncc(CO)c(/C=N/NC(=S)Nc2cccc(Cl)c2)c1O | / | 0 | 0 | -3 | -11
C=CCNC1=C(Cl)C(=O)c2ccccc2C1=O | 4 | 9.7* | -2 | -7 | 37
COc1cc(C(=O)Oc2c(CN3CCOCC3)cc(Cl)c3cccnc23)cc(OC)c1OC | 70* | 0 | 1 | 15 | 6
Clc1ccccc1Cn1c(/C=C/c2ccco2)nc2ccccc21 | 4 | 0 | 0 | 40 | 41
COC(=O)/C=C/c1ccc2c(c1)OCO2 | -7 | 0 | -5 | -14 | -21
COc1ccc(C(=O)NC(=S)NNC(=O)c2cnccn2)cc1 | 59* | 0 | 0 | -13 | 35
COc1cc(/C=N/NC(=O)c2cc[n+]([O-])cc2)ccc1O | 77* | 0 | 1 | 3 | -1
O=C(O)c1ccc(N/N=C/c2ccc(-c3ccc(Br)cc3)o2)cc1 | -10 | 0 | 1 | -96* | 22
CCOC(=O)C1=C(c2ccccc2)NC(N)=NC1c1ccc(OCc2ccc(C(=O)OC)cc2)cc1 (stereo unspecified) | 11 | 0 | 1 | -92* | 1
COc1ccccc1S(=O)(=O)N(C)C[C@H]1Oc2cc(/C=C/c3ccccc3)ccc2S(=O)(=O)N([C@@H](C)CO)C[C@H]1C | 0 | / | / | / | /
S=C(Nc1ccccc1)Nc1ccc2cn[nH]c2c1 | -4 | 0 | -1 | 9 | -14
SMILES | ARNT TACC3 PPI | aDG glyco up | Bfl-1 A1 inh | AI-2 QS mod | SUMO Mot1 rescue
COc1ccc(C(=O)N/N=C/c2c(CO)cnc(C)c2O)cc1 | 72* | 0 | 2 | 65 | 3
CCOC(=O)c1ccc(NC(=S)NC(=O)c2nn(CC)cc2Br)cc1 | -2 | 0 | -2 | 14 | -6
Clc1ccc(CSc2ccc(-c3ccccn3)nn2)cc1 | 12 | 0 | -2 | 12 | -27
CC(=O)NNC(=S)NC(=O)c1ccc(C)cc1 | -1 | 0 | -1 | -28 | 9
COc1ccc(C=C2C=C(C(C)(C)C)C(=O)C(C(C)(C)C)=C2)cc1OC | 1 | 0 | 11* | 33 | 2
O=[N+]([O-])c1cc(/C=N/O)ccc1Oc1ccccc1Cl | 4 | 0 | 0 | 7 | 266*
CN1/C(=C\C(=O)COC(=O)c2ccccc2O)C(C)(C)c2ccccc21 | 2 | 0 | 0 | 39 | 6
O=C(CCCOc1ccccc1)N1CCc2ccccc2C1 | 1 | 3 | -1 | 0 | 12
CN(C)/C=C1\C(=O)N(C)N=C1C(F)(F)F | 1 | 0 | 0 | -10 | 11
CCOC(=O)N1CCN(S(=O)(=O)c2ccc(C(=O)Nc3sc4c(c3C(=O)OC)CCN(C)C4)cc2)CC1 | / | 0 | 3 | 18 | 63
CCCc1ccc(Oc2cn[nH]c2-c2ccc(O)cc2O)cc1 | -2 | 3 | -1 | ? | 195
COc1ccccc1NC(=O)Nc1ccnn1C1CCN(C(=O)c2cscn2)CC1 | -6 | -1 | 0 | 4 | -15
OCCNc1nc(Nc2ccccc2Oc2ccccc2)nc(N2CCCC2)n1 | 23* | 0 | 0 | 8 | -1
CCn1c2ccccc2c2cc(NC(=O)COC(=O)c3cc(OC)c(OC)cc3OC)ccc21 | -4 | 0 | 0 | 21 | 14
COc1cc(/C=N/Nc2ccc(C(F)(F)F)cn2)ccc1O | 4 | 0 | -1 | 17 | +
COC(=O)c1sccc1NC(=O)c1ccc(OC)cc1OC | -3 | 0 | 0 | 10 | 420*
O=C(N/N=C/c1ccc([N+](=O)[O-])s1)C(O)c1ccccc1 (stereo unspecified) | 5 | 11* | 1 | ? | -10
Cc1cccc(/C=C(\C(=O)O)c2ccc(S(=O)(=O)N3CCCC3)s2)c1 | 45* | 0 | -1 | / | 8
COc1ccccc1[C@]1(C)ON(c2ccccc2C(F)(F)F)C1=O | -14 | 1 | 1 | / | 296*
CCOC(=O)NN1C(=O)c2ccccc2NC1c1ccccc1 (stereo unspecified) | -3 | 0 | 0 | -6 | -5
O=[N+]([O-])c1cc2c(cc1/C=N/n1c(-c3ccccn3)n[nH]c1=S)OCO2 | 71* | 0 | -1 | 23 | -6
CC(=O)Nc1ccc(S(=O)(=O)Nc2ccc(C(=O)NCC(=O)O)cc2)cc1 | 2 | 0 | 0 | 19 | 349*
Cc1ccc(CN(Cc2cc3cccc(C)c3[nH]c2=O)C(=O)N(C)C)cc1 | 1 | 0 | 0 | 16 | 317*
O=C(Nc1ccc(F)cc1)N[C@@H]1CC[C@H](CCNC(=O)c2cc(Cl)cc(Cl)c2)O[C@H]1CO | -1 | / | / | / | /
O=C(NC(=S)NNC(=O)c1ccccc1O)c1cccnc1 | 67* | 0 | 0 | 19 | 9

Compound activity: PubChem, several laboratories
